# AmpC inh no detg: inhibitors of E. coli AmpC beta-lactamase without detergent. 330,000 compounds, 0.52% hits. Potency, µM (titrated, usually from 57.1 µM), inactives show at the top dose activity change, negative = inhibition, hits mostly inhibitors. AmpC nitrocefin hydrolysis, absorbance 480 nm, 0.0001% Triton. AID 485341;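 also: plate controls were no compound for no effect and no enzyme for full effect; nearly all actives have a fitted effect of over 20% in size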
# Target sequence (P00811 whole entry, looked up): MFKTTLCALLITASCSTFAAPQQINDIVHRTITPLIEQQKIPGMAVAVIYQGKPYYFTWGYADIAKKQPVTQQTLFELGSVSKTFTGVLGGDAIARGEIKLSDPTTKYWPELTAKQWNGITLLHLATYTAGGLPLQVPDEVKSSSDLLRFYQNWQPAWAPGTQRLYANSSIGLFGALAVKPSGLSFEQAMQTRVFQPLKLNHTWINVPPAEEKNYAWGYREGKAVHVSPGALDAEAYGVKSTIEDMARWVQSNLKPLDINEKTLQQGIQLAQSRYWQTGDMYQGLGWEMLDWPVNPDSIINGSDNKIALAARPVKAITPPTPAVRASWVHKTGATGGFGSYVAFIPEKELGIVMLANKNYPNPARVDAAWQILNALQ
#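 AmpC (5.3 nM in the dispensed reagent) in 20 mM phosphate pH 7.0 with 0.01% (detergent screen) or 0.0001% Triton X-100 was preincubated with compounds for 15 min at room temperature. Nitrocefin was then added from an 800 uM solution, and hydrolysis was followed at 480 nm.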
# FBPA Giardia inh: blocks Giardia fructose-bisphosphate aldolase activity. A8B2U2. 290,000 compounds, 0.71% hits. purified Giardia FBPA. Potency, µM (doses to about 59.6 µM), without a hit: at the highest dose activity, negative = inhibition, usual class: inhibitors; also: nearly all actives have a fitted effect of over 55% in size
# Target sequence (A8B2U2 whole entry, looked up): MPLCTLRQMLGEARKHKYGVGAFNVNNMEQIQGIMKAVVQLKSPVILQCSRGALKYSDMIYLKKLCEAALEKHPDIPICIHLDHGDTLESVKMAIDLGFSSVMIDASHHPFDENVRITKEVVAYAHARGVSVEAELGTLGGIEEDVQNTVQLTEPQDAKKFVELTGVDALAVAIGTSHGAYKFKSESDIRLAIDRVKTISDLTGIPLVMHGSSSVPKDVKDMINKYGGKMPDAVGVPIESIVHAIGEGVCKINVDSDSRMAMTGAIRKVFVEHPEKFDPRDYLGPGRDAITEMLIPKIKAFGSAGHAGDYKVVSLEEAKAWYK
#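 Giardia FBPA (40 nM reagent) was preincubated 10 min at RT with compound (up to 57.5 uM final), then substrate plus GAPDH/TPI/NAD/arsenate coupling system with diaphorase/resazurin was added; resorufin fluorescence (525/598 nm) was read after 20 min.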
# RE007 growth inh: less growth of the S. pombe RE007 Vpr strain; S. pombe RE007 Vpr strain, BacTiter-Glo ATP luminescence, 24 h; Potency, µM (doses to about 92.2 µM), inactives show at the top dose activity change, negative = less growth, most hits filed as inhibitors; 360,000 compounds, 0.21% hits; active = well fitted falling curve with a large enough effect; inconclusive = small, poorly fitted or top-dose-only effect; inactive = no such curve, though single readings can be large or run the other way; also: nearly all actives have a fitted effect of over 50% in size
#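 Fission yeast RE007 carrying one integrated HIV-1 vpr copy, seeded at OD 0.01 in PMG+AL medium with 23 nL pinned compound. Grown 24 h at 30 degrees; viability read by BacTiter-Glo luminescence after 5 min.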
# Sm TGR block: blocks Schistosoma mansoni thioredoxin glutathione reductase; Q962Y6; purified TGR, DTNB reduction, TNB absorbance 405 nm; Potency, µM (top dose mostly 114 µM), inactives show at the highest dose activity change, negative = inhibition, most hits filed as inhibitors; 360,000 compounds, 3% hits; also: nearly all actives have a fitted effect of over 60% in size
#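 TGR 20 nM + NADPH 100 uM (dispensed conc.), cpd preinc 15 min RT; start with NADPH (500 uM addition) then DTNB (15 mM addition). Kinetic TNB absorbance, 405 nm filter. Four-parameter Hill fit across titration.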
# AmpC inh detg: AmpC beta-lactamase inhibition with detergent present; P00811; Potency, µM (titrated, usually from 114 µM), for inactives: at the highest dose activity change, negative = inhibition, usual class: inhibitors; AmpC hydrolysis of nitrocefin, absorbance 480 nm, 0.01% Triton; 370,000 compounds, 0.041% hits; AID 485294;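 also: 0% = no-compound wells and -100% = no-enzyme wells; nearly all actives have a fitted effect of over 25% in size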
#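 AmpC (5.3 nM in the dispensed reagent) in 20 mM phosphate pH 7.0 with 0.01% (detergent screen) or 0.0001% Triton X-100 was preincubated with compounds for 15 min at room temperature. Nitrocefin was then added from an 800 uM solution, and hydrolysis was followed at 480 nm.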
# An asterisk follows results filed as active; ? = inconclusive; · = no result shown; ! = not active in a repeat; [ ] = remark or other dose. A selection: hits, their analogues and other compounds. The true share with any hit is near 3.4%. Unless noted, calls follow the shape of the dose curve; as a rule, active = well fitted curve in the direction sought with a large enough effect; inconclusive = small, poorly fitted or top-dose-only effect, or another doubt; inactive = no such curve, though single readings can be large; an effect the other way counts as inactive or inconclusive. Unless noted, % is scaled to controls: 0 for no effect and ±100 for the full control effect; potency is read from the fitted curve at half-maximal effect.
SMILES,AmpC inh no detg,FBPA Giardia inh,RE007 growth inh,Sm TGR block,AmpC inh detg
CSc1ccccc1NC(=O)CN(C)C(=O)COc1ncnc2ccccc12,-19%,·,8%,·,·
Cc1ccc(CS(=O)Cc2ccc(C(=O)N3CCN(c4cccc(C)c4C)CC3)o2)cc1 (centres undefined),·,·,6%,·,·
Cc1cc([N+](=O)[O-])nn1CC(=O)c1ccccc1,-14%,3%,16%,21%,-5%
CCn1c(SCc2nc3ccccc3nc2C)nnc1-c1cccs1,-1%,7%,2%,6%,-2%
O=C1[C@H]2[C@H]3[C@H](O)[C@H](O)C/C(=N/OCc4ccccc4)[C@H]3CC[C@@H]2C(=O)N1C[C@@H]1CCCO1,·,-7%[12.9 µM],·,·,·
COc1ccc(C(=O)OCC(=O)c2ccc(CNC(C)=O)s2)cc1,-9%,·,14%,-9%,-1%
CCCCCC(=O)N1CCN(CCN=CC2=C(O)CC(c3ccc(OC)cc3)CC2=O)CC1 (centres undefined),30%,4%,-13%,50µM*,4%
O=C(Cn1cc(C(=O)COc2ccccc2)c2ccccc21)NCc1ccco1,-20%,-2%,-1%,40µM*,?
CN1c2ccccc2N(C)C1(C)c1ccccc1,25%,?,-13%,45µM*,-17%
CCOCCCNC(=O)C(c1ccccc1)N(Cc1cccs1)C(=O)CNC(=O)c1ccccc1 (centres undefined),80%,-3%,-10%,-4%,-6%
C[C@@H]1CN=C2N(CCNC(=O)CCC3CCCCC3)[C@H](Cc3ccc(O)cc3)CN21,4%,-1%,-23%,5µM*,8%
Cc1ccc(C)c(NC(=S)Nc2ncccc2C)c1,-8%,?,6%,-23%,4%
O=C(CSc1nc2scc(-c3ccccc3)c2c(=O)[nH]1)N1CCOCC1,15%,·,1%,-9%,-4%
CC(C)(C)NC(=O)CSc1nnc(-c2ccco2)n1Cc1ccco1,-20%,-4%,-11%,-26%,11%
Cc1ccc(CNS(=O)(=O)c2cc3c(cc2C)NC(=O)CO3)cc1,-11%,-10%,14%,-16%,-5%
CC(=NCC1CCCO1)c1c(O)n(Cc2ccccc2)c(=O)[nH]c1=O (centres undefined),2.2µM*,-1%,0%,-20%,7%
Clc1ccc(C2Nc3cccc4cccc(c34)N2)cc1Cl,-37%,-26%,-7%,14µM*,?
O=S1(=O)C=C(Sc2nc3cc(Cl)ccc3o2)c2ccccc21,-35%,0%,-18%,1.6µM*,-1%
N#CC1=C(N)Oc2cc(O)c(Cl)cc2C1c1ccccc1F (centres undefined),-51%,-4%,·,45µM*,-10%
CCc1ccc(N2C(=O)c3sc4nnc(-c5ccccc5)c(=O)n4c3C2=O)cc1,-49%,-2%,-18%,10µM*,-4%
CCOc1ccc(/C=N/NC(=O)C(O)c2ccccc2)c(O)c1 (centres undefined),-42%,-11%,-4%,2%,3%
CC(NC(=O)/C=C/c1ccco1)c1nc2ccccc2n1Cc1ccccc1F (centres undefined),-26%,3%,-2%,35µM*,-7%
COc1ccccc1CNC(=O)CCCCn1c(=O)c2ccccc2n(CC(=O)Nc2cccc(Cl)c2)c1=O,·,·,·,9%,18%
O=C(CSCc1cc(=O)[nH][nH]1)Nc1ccc(F)cc1,-48%,-6%,20%,-2%,?
O=C1CCC/C(=N\NC(=O)c2ccc(NS(=O)(=O)c3ccc(Br)cc3)cc2)C1,28µM*,-13%,32%,-21%,-7%
SMILES,AmpC inh no detg,FBPA Giardia inh,RE007 growth inh,Sm TGR block,AmpC inh detg
O=C(COC(=O)c1ccccc1C(=O)c1ccc(Cl)c([N+](=O)[O-])c1)NC1CC1,4%,-10%,-2%,22µM*,-6%
CC(C)NC(=O)c1ccc2nc([C@@H]3O[C@H](CO)[C@H](O)[C@H](O)[C@H]3O)[nH]c2c1,·,·,-6%,·,·
C#CCOCCOCCOCCNc1nc(N2CCN(C(=O)[C@H](CCC(=O)O)n3cc(C(N)Cc4ccc(O)cc4)nn3)CC2)nc(N2CCN(C(=O)[C@H](Cc3ccc(O)cc3)n3cc(C(N)CC(C)C)nn3)CC2)n1 (some centres undefined),226%,-17%,·,14µM*,-6%
COc1cccc(-c2nc3c(c(SCC(=O)N4CCOCC4)n2)Cc2c(CO)cnc(C)c2O3)c1,56%,·,-5%,?,2%
CCOC(=O)c1cnc(SC2CC(=O)N(c3ccccc3)C2=O)nc1N (centres undefined),-20%,4%,13%,-69%,-12%
CC(C#Cc1c([C@@H](C)Oc2ccccc2)nnn1Cc1ccccc1)Oc1ccccc1 (some centres undefined),-22%,-5%,-4%,7.9µM*,-8%
CCN(CC)C(=S)SSC(=S)N(CC)CC,?,18µM*!,?,-32%,?
COc1ccc(C(=O)OCC(=O)NCc2ccco2)cc1OC,-11%,-1%,-3%,35µM*,?
CN(C)C(=O)c1ccc(-c2nc(N(C)Cc3ccco3)c3ccccc3n2)cc1,·,-7%,·,·,·
COC(=O)c1ccc(-c2noc(CN(C)CCC3CCCCO3)n2)cc1 (centres undefined),-49%,18µM*,-3%,0.1µM*,?
Clc1cccc(Cl)c1CON/C=N/c1ncnc2sccc12,1.1µM*,-3%,4%,3%,1%
O=C(/C=C/c1ccc(F)cc1)N1CCN(S(=O)(=O)/C=C/c2ccccc2)CC1,-13%,3%,-6%,0%,-8%
Cc1ccc(F)cc1-c1nc(NCC2CC2)nc2ccsc12,·,·,-12%,·,·
CCN(CC)c1ccc(NC2CC(=O)N(CCc3ccc(OC)cc3)C2=O)cc1 (centres undefined),-26%,?,-16%,10µM*,4%
CCOc1ccccc1NC(=O)CCCN1C(=S)NC(C)(C)CC1C (centres undefined),-13%,-7%,-6%,5%,2%
COc1ccc(OC)c(NC(=O)c2nc(S(=O)(=O)Cc3ccc(F)cc3)ncc2Cl)c1,·,·,·,3.2µM*,1%
Cc1ccc(C)c(NC(=S)N2CCN(c3ccccn3)CC2)c1,-5%,1%,-8%,-20%,2%

# Screening results from PubChem BioAssay.
